Laboratory results published in PubChem BioAssay AID1159580 (chemical genetic matrix, 2015).
Hit rate of the full screen: of about 5,500 compounds, about 2,000 (36%) were called active. About 18% were inconclusive and are not listed. Rule as the data show it: active = normalized growth mostly below about 0.91 (no sharp cut-off); inconclusive = no clear call, values can overlap the other calls; inactive = mostly above about 0.92. The list shows a part of the results.

Experiment: chemical genetic growth profiling, strain panel (AID 1159580);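 also: tested at 20 µM; growth read once vehicle control cultures reached saturation at 30 °C; 1 = growth at the plate median or of vehicle wells; lower values mean less growth of the strain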
Conditions: S. cerevisiae deletion strains, growth OD
[1] = locus YCL061C, strain MRC1, hits give low values
[2] = locus YHR030C, strain SLT2, hits give low values

Measured: normalized growth

O=C(O)CSCc1ccccc1
inactive: locus YAL013W, strain DEP1, hits give low values 1.01 | locus YBR229C, strain ROT2, hits give low values 1 | [1] 0.991 | locus YDL101C, strain DUN1, hits give low values 1.02 | locus YDL134C, strain PPH21, hits give low values 0.986 | locus YDR150W, strain NUM1, hits give low values 0.98 | locus YEL061C, strain CIN8, hits give low values 1.01 | locus YGR078C, strain PAC10, hits give low values 0.976 | [2] 1.07 | locus YHR087W, strain rtc3, hits give low values 0.99 | locus YJR043C, strain POL32, hits give low values 1.03 | locus YJR075W, strain HOC1, hits give low values 0.971 | locus YLR039C, strain RIC1, hits give low values 1.07 | locus YLR058C, strain SHM2 (second series), hits give low values 0.993 | locus YLR085C, strain ARP6, hits give low values 1.03 | locus YLR262C, strain YPT6, hits give low values 1.04 | locus YML094W, strain GIM5, hits give low values 1.03 | locus YMR219W, strain ESC1, hits give low values 0.997 | locus YMR263W, strain SAP30, hits give low values 1 | locus YNL128W, strain TEP1, hits give low values 0.986 | locus YNL153C, strain GIM3, hits give low values 0.997 | locus YNL298W, strain CLA4 (second series), hits give low values 1.05 | locus YNL322C, strain KRE1, hits give low values 0.991 | locus YNR030W, strain Alg12, hits give low values 1.02 | locus YPL055C, strain LGE1, hits give low values 0.958 | locus YPL241C, strain CIN2, hits give low values 1 | locus YPR135W, strain CTF4, hits give low values 0.976

OCCc1ccccc1
inactive: locus YAL021C, strain ccr4, hits give low values 0.971 | locus YAL026C, strain drs2, hits give low values 0.98 | locus YAL030W, strain snc1, hits give low values 0.968 | locus YBL061C, strain skt5, hits give low values 0.985 | locus YBR009C, strain hhf1, hits give low values 0.976 | locus YBR023C, strain chs3, hits give low values 0.992 | locus YBR171W, strain sec66, hits give low values 0.968 | locus YBR231C, strain swc5, hits give low values 0.989 | locus YBR279W, strain paf1, hits give low values 0.989 | locus YCL011C, strain gbp2, hits give low values 0.989 | locus YCL016C, strain dcc1, hits give low values 0.994 | [1] 0.994 | locus YCL069W, strain vba3, hits give low values 0.99 | locus YCR088W, strain abp1, hits give low values 0.983 | locus YDL005C, strain med2, hits give low values 0.989 | locus YDL040C, strain nat1, hits give low values 0.999 | locus YDR001C, strain nth1, hits give low values 0.974 | locus YDR069C, strain doa4, hits give low values 0.981 | locus YDR137W, strain rgp1, hits give low values 0.948 | locus YDR159W, strain sac3, hits give low values 0.98 | locus YDR195W, strain ref2 0.947 | locus YDR297W, strain sur2, hits give low values 0.984 | locus YDR334W, strain swr1, hits give low values 0.94 | locus YDR335W, strain msn5, hits give low values 0.982 | locus YDR392W, strain spt3, hits give low values 0.999 | locus YEL003W, strain gim4, hits give low values 0.981 | locus YEL037C, strain rad23, hits give low values 0.986 | locus YEL061C, strain CIN8 (second series), hits give low values 0.977 | locus YER015W, strain faa2, hits give low values 0.987 | locus YER016W, strain bim1, hits give low values 0.99 | locus YER111C, strain swi4, hits give low values 0.982 | locus YER155C, strain BEM2 (second series), hits give low values 0.975 | locus YFR010W, strain ubp6, hits give low values 0.973 | locus YGL167C, strain pmr1, hits give low values 0.99 | locus YGL173C, strain kem1, hits give low values 0.957 | locus YGL227W, strain vid30, hits give low values 0.971 | locus YGL240W, strain doc1, hits give low values 0.977 | locus YGL253W, strain hxk2, hits give low values 0.986 | locus YHR013C, strain ard1, hits give low values 0.99 | locus YHR027C, strain rpn1, hits give low values 0.961 | [2] 0.97 | locus YHR079C, strain IRE1, hits give low values 0.951 | locus YHR142W, strain chs7, hits give low values 0.972 | locus YJL092W, strain hpr5, hits give low values 0.988 | locus YJL095W, strain BCK1 (second series), hits give low values 0.986 | locus YJL095W, strain BCK1, hits give low values 1.02 | locus YJL115W, strain asf1, hits give low values 0.976 | locus YJL129C, strain trk1, hits give low values 1.03 | locus YJL154C, strain vps35, hits give low values 0.969 | locus YJL164C, strain tpk1, hits give low values 1 | locus YJL166W, strain qcr8, hits give low values 0.989 | locus YJL187C, strain SWE1, hits give low values 0.987 | locus YJR066W, strain TOR1, hits give low values 0.952 | locus YKL160W, strain elf1, hits give low values 0.996 | locus YKR026C, strain gcn3, hits give low values 0.983 | locus YKR091W, strain srl3, hits give low values 0.994 | locus YLL001W, strain dnm1, hits give low values 0.999 | locus YLL026W, hits give low values 0.97 | locus YLL041C, strain sdh2, hits give low values 0.984 | locus YLR027C, strain aat2, hits give low values 0.965 | locus YLR113W, strain HOG1, hits give low values 1.01 | locus YLR221C, strain rsa3, hits give low values 0.982 | locus YLR258W, strain gsy2, hits give low values 0.992 | locus YLR262C, strain YPT6 (second series), hits give low values 0.961 | locus YLR320W, strain mms22, hits give low values 0.987 | locus YLR342W, strain FKS1, hits give low values 0.988 | locus YLR357W, strain rsc2, hits give low values 1 | locus YLR370C, strain arc18, hits give low values 0.988 | locus YLR384C, strain iki3, hits give low values 0.979 | locus YML120C, strain ndi1, hits give low values 0.995 | locus YMR058W, strain fet3, hits give low values 0.98 | locus YMR125W, strain sto1, hits give low values 0.982 | locus YMR129W, hits give low values 0.99 | locus YMR205C, strain PFK2, hits give low values 0.963 | locus YMR231W, strain pep5, hits give low values 0.99 | locus YNL071W, strain lat1, hits give low values 0.986 | locus YNL183C, strain NPR1, hits give low values 0.958 | locus YNL209W, strain ssb2, hits give low values 0.988 | locus YNL248C, strain rpa49, hits give low values 0.994 | locus YNL322C, strain KRE1 (second series), hits give low values 0.988 | locus YNR049C, strain mso1, hits give low values 0.975 | locus YOR001W, strain rrp6, hits give low values 0.993 | locus YOR070C, strain gyp1, hits give low values 0.986 | locus YOR080W, strain dia2, hits give low values 0.996 | locus YOR083W, strain WHI5, hits give low values 0.995 | locus YOR106W, strain vam3, hits give low values 0.976 | locus YOR231W, strain MKK1, hits give low values 0.973 | locus YOR265W, strain rbl2, hits give low values 1 | locus YOR270C, strain vph1, hits give low values 0.949 | locus YOR290C, strain snf2, hits give low values 0.986 | locus YPL051W, strain arl3, hits give low values 0.995 | locus YPL078C, strain atp4, hits give low values 0.976 | locus YPL106C, strain sse1, hits give low values 0.916 | locus YPL240C, strain hsp82, hits give low values 0.997 | locus YPL256C, strain CLN2, hits give low values 0.981
